Each structure is given as a SMILES string. This is part of a sample that, as a whole, favours compounds with a hit. Of some 83,000 tested, about 20% had one in any assay.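 Interpretation: 100, growth as untreated; towards 0, rising growth inhibition; 0, no net growth; 0 to -100, cell death. Compounds scoring below 10 were considered active.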 Unmarked numbers belong to inactive results. The source made the active and inactive calls.

Among the test systems are T-47D breast; BT-549 breast; MDA-MB-435 melanoma; SW-620 colon; MCF7 breast; HCT-116 colon; HCC-2998 colon; KM12 colon.
What all share (experiment): NCI-60 one-dose screen, 48 h (100 = growth as untreated, 0 = no growth, -100 = all killed)
Holding throughout (settings): 10 µM unless noted

As for `Cc1cc(C)cc(NC2=C(Cl)C(=O)c3nc(C)ccc3C2=O)c1`, the growth was -20% (active) in the experiment with T-47D breast; 66.6% with BT-549 breast; -78.8% (active) with MDA-MB-435 melanoma; -6.15% (active) with SW-620 colon; -44.4% (active) in the experiment on MCF7 breast; 9.38% (active) in the experiment on HCT-116 colon. The growth with HCC-2998 colon was 77.6%; in the experiment on KM12 colon, 76.8%.
`O=C1[C@@H]2Cc3c([nH]c4ccccc34)[C@@H](c3ccc(Cl)cc3)N2C(=O)CN1C1CCN(Cc2c(F)cccc2F)CC1`: the growth with T-47D breast was 56.8%; with BT-549 breast, 46.3%; with MDA-MB-435 melanoma, 46.9%; with SW-620 colon, 48.6%; with MCF7 breast, 15.3%; in the experiment on HCT-116 colon, 17.8%. The growth with HCC-2998 colon is 6.16% (active); in the experiment with KM12 colon, 35.1%.
On to `O=c1c2cc(-c3ccc(F)cc3F)ccc2n(O)c(=O)n1-c1cccc(C(F)(F)F)c1`, for which the growth in the experiment on T-47D breast is -15.9% (active); in the experiment with BT-549 breast, -3.54% (active); in the experiment on MDA-MB-435 melanoma, 1.71% (active); in the experiment on SW-620 colon, 16.3%; in the experiment with MCF7 breast it was 1.33% (active); in the experiment with HCT-116 colon, 1.93% (active). Besides, the growth with HCC-2998 colon is 9.79% (active); in the experiment on KM12 colon, 7.94% (active).
As to `CC(O)c1cccc(/C(N)=N/C(N)=N/c2nc3ccccc3s2)c1` (stereo not given), the growth in the experiment with T-47D breast was 83.6%; in the experiment on BT-549 breast, 117%; in the experiment with MDA-MB-435 melanoma, 98%; in the experiment with SW-620 colon, 98.2%; with MCF7 breast, 90.5%; with HCT-116 colon it was 70.1%. In addition, the figures for the growth with HCC-2998 colon and with KM12 colon were 118% and 83.2%, respectively.
For `CS(=O)(=O)c1nccc(-c2c(-c3cccc(OCc4ccc(Cl)c(C(F)(F)F)c4)c3)nc3sccn23)n1`, the growth in the experiment on T-47D breast is -45.6% (active); with BT-549 breast, 101%; in the experiment with MDA-MB-435 melanoma, 103%; in the experiment on SW-620 colon it was 61.2%; in the experiment with MCF7 breast, -67.8% (active); with HCT-116 colon, 70.4%. For the same compound, the results for the growth in the experiment on HCC-2998 colon and in the experiment with KM12 colon were -50.1% (active) and 37%, respectively.
Turning to `C#C[C@]1(O)CC[C@H]2[C@@H]3CC=C4c5sc(Nc6ncccc6C)nc5CC[C@]4(C)[C@H]3CC[C@@]21C`, the growth in the experiment on T-47D breast is 29.2%; in the experiment with BT-549 breast it was -1.46% (active); with MDA-MB-435 melanoma, -39.3% (active); with SW-620 colon, -40.9% (active); with MCF7 breast it was -48.8% (active); with HCT-116 colon it was 7.15% (active). Moreover, the growth in the experiment on HCC-2998 colon is 28.8%; in the experiment with KM12 colon, 3.23% (active).
Turning to `COC(=O)c1cccc(NC2=C(Cl)C(=O)C(C)=C(C)C2=O)c1`, the growth in the experiment on T-47D breast was -18.1% (active); in the experiment with BT-549 breast, 96.2%; in the experiment with MDA-MB-435 melanoma it was 104%; in the experiment on SW-620 colon, 103%; in the experiment on MCF7 breast, 82%; in the experiment on HCT-116 colon it was 70.1%. Further, the figures for the growth in the experiment on HCC-2998 colon and in the experiment on KM12 colon were 98.2% and 49.2%, respectively.
On to `C#C[C@]1(O)CC[C@H]2[C@@H]3CC=C4c5sc(Nc6cc(Cl)ccc6OC)nc5CC[C@]4(C)[C@H]3CC[C@@]21C`, for which the growth in the experiment on T-47D breast is 31.2%; with BT-549 breast, 3.68% (active); in the experiment with MDA-MB-435 melanoma, -0.171% (active); with SW-620 colon, -20.7% (active); with MCF7 breast it was -15.1% (active); in the experiment on HCT-116 colon, 7.63% (active). Also, the growth was 54.3% in the experiment with HCC-2998 colon and 31.9% with KM12 colon.
`O=c1c2cc(-c3ccc(F)cc3F)ccc2n(Nc2ccccc2)c(=O)n1-c1cccc(C(F)(F)F)c1`: the growth with T-47D breast was 8.44% (active); with BT-549 breast, 3.91% (active); with MDA-MB-435 melanoma, 5.62% (active); with SW-620 colon, 16%; with MCF7 breast it was 4.02% (active); with HCT-116 colon it was 7.14% (active). In addition, the growth is 14.7% in the experiment with HCC-2998 colon and 11.4% in the experiment on KM12 colon.
For `C#C[C@]1(O)CC[C@H]2[C@@H]3CC=C4c5sc(N6CCN(C)CC6)nc5CC[C@]4(C)[C@H]3CC[C@@]21C`, the growth was 85.7% in the experiment on T-47D breast; 16.9% in the experiment on BT-549 breast; 1.24% (active) in the experiment with MDA-MB-435 melanoma; 19.6% in the experiment with SW-620 colon; 24.2% in the experiment with MCF7 breast; -41% (active) in the experiment on HCT-116 colon. The growth is 81.2% with HCC-2998 colon and 21.1% in the experiment with KM12 colon.
In the case of `Brc1cc(-c2cc(-c3ccc4c(c3)OC=CO4)[nH]n2)cs1`, the growth in the experiment on T-47D breast is 62.1%; in the experiment on BT-549 breast, 109%; in the experiment on MDA-MB-435 melanoma it was 28.4%; in the experiment with SW-620 colon, 82.1%; in the experiment on MCF7 breast, 25.1%; with HCT-116 colon it was 84.1%. The values for the growth in the experiment with HCC-2998 colon and with KM12 colon were 94.7% and 64.2%, respectively.
Take `OCC(Nc1ncnc2ccc(-c3cnc4cnccn34)cc12)c1ccccc1` (stereo not given): the growth was 28.4% with T-47D breast; 76.2% in the experiment on BT-549 breast; 90% in the experiment on MDA-MB-435 melanoma; 105% in the experiment on SW-620 colon; 60.9% in the experiment on MCF7 breast; 79.3% in the experiment with HCT-116 colon. Further, the growth in the experiment on HCC-2998 colon is 82.9%; in the experiment on KM12 colon, 80.9%.
Turning to `CN1CCN(Cc2ccc(NC(=O)c3cncc(C#Cc4cnc5ccc(N)nn45)c3)cc2C(F)(F)F)CC1`, the growth in the experiment with T-47D breast is 60.5%; in the experiment with BT-549 breast, 38.7%; in the experiment on MDA-MB-435 melanoma it was 40.5%; with SW-620 colon it was 0.667% (active); in the experiment with MCF7 breast it was -19.7% (active); in the experiment with HCT-116 colon, 1.19% (active). The growth is 20.7% in the experiment with HCC-2998 colon and 3.48% (active) in the experiment on KM12 colon.
As to `C#Cc1nc(C(=O)NCCCCCCC(=O)NO)cs1`, the growth in the experiment on T-47D breast was -38.5% (active); in the experiment with BT-549 breast it was 50.3%; in the experiment on MDA-MB-435 melanoma, -34.9% (active); in the experiment on SW-620 colon, 0.565% (active); with MCF7 breast, 6.97% (active); in the experiment with HCT-116 colon, -18.2% (active). Besides, the growth in the experiment with HCC-2998 colon was 25.9%; in the experiment on KM12 colon, -7.86% (active).
In the case of `CC(C)(C)Nc1nc2c(OCCc3ccccc3)cccn2c1-c1cccc(Oc2ccccc2)c1`, the growth in the experiment with T-47D breast was 8.72% (active); with BT-549 breast, -11% (active); in the experiment with MDA-MB-435 melanoma, 19.9%; in the experiment with SW-620 colon it was 23.5%; in the experiment on MCF7 breast, 4.96% (active); with HCT-116 colon, 4.13% (active). Besides, the growth was 21.3% in the experiment on HCC-2998 colon and 14% in the experiment on KM12 colon.
